Hit rate of the full screen: of about 69,000 compounds, about 8,600 (12%) showed an effect of 50% or more. The full list was thinned out, with strong results kept by preference.
Each compound was assayed on Plasmodium berghei (assay: Screen against P. berghei liver stage (PbLuc), transformed with Luciferase, at 10uM). Conditions: tested at 10 uM.
Assay type: functional, HepG2

Row | Structure (SMILES) | INHIBITION [%]
1 | O=C(C[C@@H]1COC[C@H]2CN(C3CCCC3)C[C@@H]12)NCc1cccnc1 | 20.6
2 | COc1ccc(C(O)CNC(=O)NCc2nc(C)cs2)cc1 (stereo unspecified) | 9.14
3 | CC(C)(C)n1ncc(NCc2ccccc2)c(Cl)c1=O | 61.1
4 | CCOc1ccc2[nH]c(=O)c(CN3CCCC3c3ccccn3)cc2c1 (stereo unspecified) | 32.7
5 | CCc1cnc(C)nc1NC1CC(=O)N(CC)C1 (stereo unspecified) | 14.9
6 | CCc1nc(N2CCC3(CC2)CC(=O)N(Cc2ccc(Cl)cc2)C3)no1 | -88.1
7 | COc1ccc(C(=O)COc2coc(CN3CCSCC3)cc2=O)cc1 | 15.1
8 | COCc1cccc(NC(=O)NCCCN(C)S(C)(=O)=O)c1 | -10.8
9 | Cc1ccc(CNC(=O)Nc2nncs2)cn1 | 27.4
10 | Cc1cnn(CC2CN(CC(=O)Nc3ccncc3)CCO2)c1 (stereo unspecified) | 11.2
11 | Cc1cc(NC(=O)Cn2ccccc2=O)n(C)n1 | 11.5
12 | CCSc1ncc(CN2CCN(c3ccc(C#N)cc3)C(=O)C2)cn1 | 3.73
13 | CN1CCN(CCOc2ccc(NC(=O)c3ccoc3)cc2)CC1 | -6.99
14 | O=C(NCC1CCC(c2ccnc3ncnn23)CC1)c1ccccn1 (stereo unspecified) | -24.4
15 | CC1CCCCN1CCNC(=O)c1ccn(-c2ccc(F)cc2)n1 (stereo unspecified) | 34.1
16 | CCCc1cc(=O)[nH]c(-n2nc(C3CC3)cc2N)n1 | 94
17 | O=C(c1ccno1)N1CCC2(CC1)C(=O)N(CC1CC1)c1ccccc12 | 25.7
18 | CN(C)c1cc(C(=O)N2CCN(c3cc(C#N)ccn3)CC2)ccn1 | -8.95
19 | COc1ccc(CCc2nnc(NC(=O)C3CC34CCC4)s2)cc1OC (stereo unspecified) | 4.32
20 | CN(CC1(O)CCN(c2ccnc3ccncc23)CC1)C(=O)CCN | -5.78
21 | Cc1c(F)cccc1S(=O)(=O)NCCN | 4.3
22 | O=C(c1cccc(Cl)c1)N1CC[C@H]2[C@H]1CCN2CC1CC1 | 64.9
23 | c1cc(CNCc2ccnc(N3CCCCC3)c2)c2c(c1)OCCCO2 | 70.1
24 | CCc1ccccc1NC(=O)c1cnn(C)c1C | 21.5

Row | Structure (SMILES) | INHIBITION [%]
25 | CC(C)OCCCN(Cc1ccncc1)Cc1cccc(F)c1F | -12.9
26 | CN(C)CC(=O)N1Cc2nnn(C)c2C(COCC2CC2)C1 (stereo unspecified) | 24
27 | NC(=O)c1ccc(C2CCCN2C(=O)CCn2nnc3ccccc32)s1 (stereo unspecified) | 7.6
28 | CC(=O)Nc1nc(CN2CCn3c(nnc3C(C)C)C2)cs1 | -24.3
29 | O=C(CCO)N[C@H]1CN(CC2CCC2)C[C@@H]1c1ccccc1 | -13.1
30 | Cc1ccc(-c2nc(CN3CC(n4nc(C)cc4C)C3)no2)cc1 | 1.86
31 | Fc1cnc(N2CCCC3(CCN(Cc4cccs4)C3)C2)nc1 (stereo unspecified) | 57.9
32 | CC(NC(=O)NCc1cccnc1N(C)C)c1ccc(F)cc1 (stereo unspecified) | -12.1
33 | CCOCC(=O)N1C[C@@H](O)[C@H](N2CCN(c3ccccc3)CC2)C1 | -3.25
34 | Cc1ccc(CN2CCCn3cnc(COCC4CC4)c3C2)o1 | -49.1
35 | CN1CC2(CCCN(c3nc(N)nc4c3CCCC4)C2)OC1=O (stereo unspecified) | 45.6
36 | Fc1ccc(CNCc2nnc3n2CC(C(F)(F)F)CC3)cc1 (stereo unspecified) | 63
37 | COc1cccc2cc(CNC(=O)N3CCS(=O)(=O)CC3)oc12 | 23.5
38 | CC(C)N(C)Cc1cncc2c1CCN(C(=O)c1ccc[nH]1)C2 | 29
39 | CCOc1ccc(CN2CCCC(c3cc4ncccc4[nH]3)C2)cc1 (stereo unspecified) | 81.5
40 | O=C([C@@H]1COC[C@H]2CN(CC3CC3)C[C@H]21)N1CCC(F)CC1 | 12.7
41 | O=C(CCc1nc2cc(Br)cnc2[nH]1)NCCCn1ccnc1 | -7.28
42 | O=C(Nc1cccnc1-n1cc(Cl)cn1)C1CCCC1 | 48
43 | CCN1C(=O)C(c2ccccc2)CC12CCN(Cc1cccnc1)CC2 (stereo unspecified) | -4.82
44 | Cc1cc(=O)n(C)cc1NC(=O)Cc1ccc(C(F)(F)F)cc1 | 11.7
45 | Cc1cnc(CN2CCC(N(C)Cc3nnc(C4CC4)n3C)C2)cn1 (stereo unspecified) | 27.5
46 | Cc1ccccc1C(=O)NCCCN1CCc2ccccc2C1 | 25.6
47 | O=C(NCCNC1CCCCC1)c1cccs1 | -2.11
48 | Cn1cc(NS(=O)(=O)c2ccc3c(c2)CCCC3)ccc1=O | 81.1

Row | Structure (SMILES) | INHIBITION [%]
49 | CCN1CCn2c(C)cnc2C12CCN(C(=O)NC)CC2 | 6.27
50 | CCN(CC)[C@@H]1CN(C(=O)c2ccc(C#N)cc2)[C@@H]2CCCO[C@H]12 | 73.6
51 | CCc1nc(C2CCCN2C(=O)c2ccc3c(c2)COC3)no1 (stereo unspecified) | 33.8
52 | CCCc1cc(=O)[nH]c(-n2nc(-c3cccs3)cc2N)n1 | 83.8
53 | COCCNc1ccccc1CNC(=O)NCc1cnc(C)s1 | 52.1
54 | Cc1ccc(CN2CC[C@H]3OCC[C@@]3(C(=O)N3CCCO3)C2)o1 | 0.618
55 | O=C(C1CCOC1)N1C[C@H]2CN(Cc3ccccn3)C[C@H]2C1 (stereo partly specified) | 33.5
56 | CN(C)c1cccc(CNC(=O)Nc2ccc3[nH]nnc3c2)n1 | -4.13
57 | CN1CC(c2cc(O)nc(NCc3cccc(F)c3)n2)CC1=O (stereo unspecified) | -34.6
58 | COc1ccc(CN2CCn3cc(CNC(=O)C4CCC4)nc3C2)cc1 | 19.5
59 | COc1ccc(C2CCN(S(=O)(=O)CCCC#N)CC2)cc1 | 59.1
60 | CC(=O)NCCC(=O)NC(C)c1sc(-c2ccccc2F)nc1C (stereo unspecified) | 29.3
61 | Cc1noc([C@@]23CCO[C@@H]2CCN(C(=O)c2c(C)noc2C)C3)n1 | 28.2
62 | Cc1nn(C)cc1Cn1c(=O)cnc2ccccc21 | 43.4
63 | Cc1cc(F)ccc1N1CCC(N2C[C@@H](CN(C)C)[C@@H](CO)C2)CC1 | 38
64 | CN(C(=O)Cc1coc(-c2cccs2)n1)C1(C#N)CCC1 | 27.9
65 | CC(C)c1cc(N2CCN(c3ccc(O)cc3)CC2)n2nccc2n1 | 26.8
66 | Cc1cncc(C(=O)N2CC[C@@H]3[C@H]2CCC(=O)N3CCN(C)C)c1 | 29
67 | Cc1ccc2c(n1)N(CC(C)C)CCN(S(C)(=O)=O)C2 | 67.2
68 | CCc1nnc2n1CCN(C(=O)Cc1nc(-c3ccco3)oc1C)C2 | -17.6
69 | O=C(Cc1c[nH]c2ccccc12)N1CCC(Nc2cccnc2)CC1 | -12.2
70 | CCCN1CCC2(Cc3ccccc3NC2=O)C1 (stereo unspecified) | 36.2
71 | CCC(O)CN(CC(=O)Nc1cc(C)no1)c1ccccc1 (stereo unspecified) | 16.8

Source: ChEMBL document CHEMBL4513216, “Probing the Open Global Health Chemical Diversity Library for Multistage-Active Starting Points for Next-Generation Antimalarials” (ACS Infect Dis, 2020)
